Measured values reported in publication PMC11062922 (Nature Chemical Biology, 2023).
Read-outs that look alike come from different tables or passages of the source.

How the values were obtained:
Design in all cases: species or system human, MV4-11 + K-562 + COLO205 + SK-N-BE2 + OVCAR-8
MAP3K12 = conditions: read-out: apparent Kd; compound concentrations:100 nM and 1000 nM (sheet 'Samples'); n = 1
MAPK11 = conditions: read-out: apparent Kd, n = 1
NUAK1 = conditions: read-out: apparent Kd; compound concentrations:100 nM and 1000 nM (sheet 'Samples'); n = 1
NUAK2 = conditions: read-out: apparent Kd; compound concentrations:100 nM and 1000 nM (sheet 'Samples'); n = 1
MAP3K6 = conditions: read-out: apparent Kd; compound concentrations: 100 nM and 1000 nM (sheet 'Samples'), CATDS: 0.469017197153689; n = 1
MAPK14 = conditions: read-out: apparent Kd, n = 1
MAP3K1 = conditions: read-out: apparent Kd; compound concentrations:100 nM and 1000 nM (sheet 'Samples'); n = 1
PAICS = conditions: read-out: apparent Kd; compound concentrations:100 nM and 1000 nM (sheet 'Samples'); n = 1
PIK3CG = conditions: read-out: apparent Kd; compound concentrations:100 nM and 1000 nM (sheet 'Samples'); n = 1
MAPK10 = conditions: read-out: apparent Kd, n = 1
MAPK8 = conditions: read-out: apparent Kd; compound concentrations:100 nM and 1000 nM (sheet 'Samples'); n = 1
MAPK9 = conditions: read-out: apparent Kd; compound concentrations:100 nM and 1000 nM (sheet 'Samples'); n = 1
MAPKAPK2 = conditions: read-out: apparent Kd; compound concentrations:100 nM and 1000 nM (sheet 'Samples'); n = 1
LIMK1 = conditions: read-out: apparent Kd; compound concentrations: 100 nM and 1000 nM (sheet 'Samples'), CATDS: 0.71485033586555802; n = 1
LIMK2 = conditions: read-out: apparent Kd; compound concentrations: 100 nM and 1000 nM (sheet 'Samples'), CATDS: 0.38445187661018698; n = 1
PIP4K2C = conditions: read-out: apparent Kd; compound concentrations:100 nM and 1000 nM (sheet 'Samples'); n = 1
MAP2K5 = conditions: read-out: apparent Kd; compound concentrations:100 nM and 1000 nM (sheet 'Samples'); n = 1
PBK = conditions: read-out: apparent Kd; compound concentrations:100 nM and 1000 nM (sheet 'Samples'); n = 1
PTK6 = conditions: read-out: apparent Kd; compound concentrations:100 nM and 1000 nM (sheet 'Samples'); n = 1
RIPK2 = conditions: read-out: apparent Kd; compound concentrations:100 nM and 1000 nM (sheet 'Samples'); n = 1
RIPK3 = conditions: read-out: apparent Kd; compound concentrations:100 nM and 1000 nM (sheet 'Samples'); n = 1
SIK2 = conditions: read-out: apparent Kd; compound concentrations:100 nM and 1000 nM (sheet 'Samples'); n = 1
MAP2K1 = conditions: read-out: apparent Kd; compound concentrations:100 nM and 1000 nM (sheet 'Samples'); n = 1
NLK = conditions: read-out: apparent Kd; compound concentrations:100 nM and 1000 nM (sheet 'Samples'); n = 1
[1] = compound concentrations:100 nM and 1000 nM (sheet 'Samples')

Work on O=C(Nc1n[nH]c2nc(-c3ccccc3)c(Cl)cc12)C1CC1 [SB-734909] yielded a potency estimated from few doses (MAP3K12) of 1520 nM, a potency estimated from few doses (MAPK11; [1]) of 1940 nM and a potency estimated from few doses (NUAK1) of 1980 nM. For the same molecule, the potency estimated from few doses (NUAK2) was 1350 nM.
Work on Cl.Nc1c(C(=O)c2cccc(-c3ccncc3)c2)cnn1-c1ccc(F)cc1 [RO1165037-001] yielded a potency estimated from few doses (MAP3K6) of 1810 nM and a potency estimated from few doses (MAPK11; compound concentrations: 100 nM and 1000 nM (sheet 'Samples'), CATDS: 0.53536571927793597) of 1390 nM.
Nc1c(C(=O)c2cccc(OC[C@H](O)CO)c2)cnn1-c1ccc(F)cc1 [RO3201196-000] gave a potency estimated from few doses (MAPK11; compound concentrations: 100 nM and 1000 nM (sheet 'Samples'), CATDS: 1) of 697 nM.
With Cl.Nc1c(C(=O)c2cccc(-c3cccnc3)c2)cnn1-c1ccc(F)cc1F [RO1164194-001] the potency estimated from few doses (MAPK11; compound concentrations: 100 nM and 1000 nM (sheet 'Samples'), CATDS: 0.82795584306013303) was 112 nM and the potency estimated from few doses (MAPK14; compound concentrations: 100 nM and 1000 nM (sheet 'Samples'), CATDS: 0.35813974934326798) was 968 nM.
C[C@@H](Oc1cc(-n2cnc3ccc(OC4CCN(C)CC4)cc32)sc1C(N)=O)c1ccccc1Cl [GSK579289A] showed a potency estimated from few doses (MAP3K1) of 1340 nM, a potency estimated from few doses (NUAK2) of 601 nM and a potency estimated from few doses (PAICS) of 1760 nM. It also gave a potency estimated from few doses (PIK3CG) of 1030 nM.
With N#CCn1c(=O)c(Oc2ccc(F)cc2F)cc2cnc(NC3CCOCC3)nc21 [RO5040027-000] the potency estimated from few doses (MAPK10; [1]) was 45.1 nM, the potency estimated from few doses (MAPK11; [1]) was 146 nM and the potency estimated from few doses (MAPK14; [1]) was 3.79 nM. It also gave a potency estimated from few doses (MAPK8) of 523 nM, a potency estimated from few doses (MAPK9) of 146 nM and a potency estimated from few doses (MAPKAPK2) of 3.65 nM.
Molecule CCCCN(Cc1ccccc1)C(=O)c1ccc(S(=O)(=O)Nc2ccccc2)cc1 [TH257] has a potency estimated from few doses (LIMK1) of 578 nM and a potency estimated from few doses (LIMK2) of 2320 nM.
Molecule O=c1[nH]c2nc(NC3CCOCC3)ncc2cc1Oc1ccc(F)cc1F [RO3310867-000] has a potency estimated from few doses (MAPK10; [1]) of 150 nM, a potency estimated from few doses (MAPK11; [1]) of 655 nM and a potency estimated from few doses (MAPK14; compound concentrations: 100 nM and 1000 nM (sheet 'Samples'), CATDS: 0.37744016768512201) of 9.96 nM. The potency estimated from few doses (MAPK8) was 554 nM, the potency estimated from few doses (MAPK9) was 98.4 nM and the potency estimated from few doses (MAPKAPK2) was 5.98 nM. The potency estimated from few doses (PIP4K2C) was 781 nM.
Work on CNC(=O)Oc1cc(C)c(/C=C/c2cncc(C(=O)NC)c2)c(C)c1 [GW432441X] yielded a potency estimated from few doses (MAP2K5) of 231 nM, a potency estimated from few doses (PBK) of 1680 nM and a potency estimated from few doses (PTK6) of 45.3 nM. The potency estimated from few doses (RIPK2) was 28.1 nM, the potency estimated from few doses (RIPK3) was 399 nM and the potency estimated from few doses (SIK2) was 1320 nM.
In the case of CCOc1cc(N2CCC(O)CC2)ccc1Nc1ncc2c(n1)N(C)c1ccccc1C(=O)N2C [XMD8-92], the potency estimated from few doses (MAP2K1) was 1780 nM.
Cl.Cn1c(=O)c(Oc2ccc(F)cc2F)cc2cnc(N[C@H]3CC[C@H](O)CC3)nc21 [RO3305413-001] gave a potency estimated from few doses (MAPK11; [1]) of 806 nM, a potency estimated from few doses (MAPK14; [1]) of 5.68 nM and a potency estimated from few doses (MAPK8) of 75.9 nM. The potency estimated from few doses (MAPK9) was 26.4 nM, the potency estimated from few doses (MAPKAPK2) was 4.66 nM and the potency estimated from few doses (NLK) was 199 nM. The potency estimated from few doses (PIP4K2C) was 791 nM.
With Cl.Cn1c(=O)c(Oc2ccc(F)cc2F)cc2cnc(NC(CO)CO)nc21 [RO3310123-001] the potency estimated from few doses (MAPK10; compound concentrations: 100 nM and 1000 nM (sheet 'Samples'), CATDS: 0.34863308961168299) was 1500 nM and the potency estimated from few doses (MAPK14; compound concentrations: 100 nM and 1000 nM (sheet 'Samples'), CATDS: 0.88366158604644096) was 106 nM.
